# Results with a measured potency or affinity are listed apart. The source made the active and inactive calls. No rule for the calls is given here.
# Biological target: KSHV LANA C-terminal domain (residues 932-1162) binding to LBS DNA (UniProt O40947)
# Experiment: inhibitors of C-LANA binding to LBS DNA, dose response, biochemical, fluorescence polarization, cherry-picked samples (AID 504725)
# Conditions: MBP-C-LANA / FAM-LBS DNA fluorescence polarization, percent change from plate compound-well median; series mostly up to 35 µM
row,SMILES,outcome
1,Cc1cccc(-c2nsc(SCC(=O)Nc3nccs3)n2)c1,inactive
2,Cc1noc(C)c1C(=O)N1CCN(c2ccc(OCc3ccccc3)cc2)CC1,inactive
3,O=C1c2c(O)ccc(O)c2C(=O)c2c(NCCNCCO)ccc(NCCNCCO)c21,inactive
4,CCCc1nnc(NC(=O)CCC(=O)NCc2ccc(OC)cc2)s1,inactive
5,COc1cccc(NC(=S)N2CCN(C(c3ccccc3)c3ccccc3)CC2)c1,inactive
6,O=C(Nc1ccc(Br)cn1)c1cccc2ccccc12,inactive
7,O=C1c2ccccc2C(=O)N1Cc1ccc2c(c1)OCO2,inactive
8,COc1ccc(CC(=O)O/N=C(\N)c2ccc(OC)cc2)cc1,inactive
9,COc1cc2c(cc1OC)CN(C(=O)c1ccc(S(=O)(=O)N3CCCC3)cc1)CC2,inactive
10,CCOC(=O)CN1NC2(CCCCCC2)NC1=S,inactive
11,CCCC1(C2CCCC2)NC(=O)NC1=O (configuration not stated),inactive
12,CCCCn1c(NS(=O)(=O)c2ccc(C)cc2)c(S(=O)(=O)c2ccccc2)c2nc3ccccc3nc21,inactive
13,Cc1cc2c(N)cccc2nn1,inactive
14,NNc1nc(-c2ccccc2)cs1,inactive
15,CC(Sc1ncccn1)C(=O)NNC(=O)c1cccc(Cl)c1 (configuration not stated),inactive
16,CSc1n[nH]c(=O)n1-c1cccc(Cl)c1,inactive
17,CCc1noc(C)c1C(=O)N1CCCC(N2CCN(c3ccc(F)cc3)CC2)C1 (configuration not stated),inactive
18,COc1ccc(NC(=O)CO/N=C2/CCCc3nonc32)c(OC)c1,inactive
19,Nc1nc(SCC(=O)N2CCCCC2)[nH]c(=O)c1NC(=O)c1cccs1,inactive

row,SMILES,outcome
1,COc1cccc(NC(=O)N(CCN(C)C)C(C)c2cccnc2)c1 (configuration not stated),inactive
2,COC(=O)c1sc(C(F)(F)F)c(-c2ccccc2)c1S(=O)(=O)N1CCOCC1,inactive
3,CC(/C=C1\SC(=S)N(CCCC(=O)Nc2ccc(C(=O)O)cc2)C1=O)=C\c1ccccc1,inactive
4,CC(Sc1nc(-c2ccco2)nc2c1c(=O)n(C)c(=O)n2C)C(=O)O (configuration not stated),inactive
5,O=C(O)/C=C/c1ccccc1Oc1ccccc1,inactive
6,COc1cc(SC)ccc1C(=O)Nc1nc(C)cs1,inactive
7,CC(OC(=O)CCN1C(=O)C2CC=CCC2C1=O)C(=O)Nc1ccc(F)cc1 (configuration not stated),inactive
8,CC(C)(C)OC(=O)N1CCC[C@H]1c1nnc(SCc2cccc(Cl)c2)o1,inactive
9,CCOC(=O)c1ccccc1Nc1cc(C)nc2nc(C)nn12,inactive
10,Cn1c(=O)c2c(nc(SCC(=O)NCc3ccc4c(c3)OCO4)n2Cc2ccc(Cl)cc2)n(C)c1=O,inactive
11,NC(=O)C1(N2CCCCC2)CCN(Cc2ccc(Br)cc2)CC1,inactive
12,O=C(c1cccc(S(=O)(=O)NCc2ccccc2)c1)N1CCN(c2ccccc2Cl)CC1,inactive
13,COc1cc(CN2CC(=O)N(c3cc(Cl)ccc3C)C2=S)cc(OC)c1OC,inactive
14,CCN(C(=O)COC(=O)CCCOc1ccc(Cl)cc1C)c1c(N)n(Cc2ccccc2)c(=O)[nH]c1=O,inactive
15,Cc1ccc(C(=O)c2coc3ccc(O)c(Cl)c23)cc1,inactive
16,CN(C)c1ccc(/C=C/C(=O)c2ccc(O)cc2)cc1[N+](=O)[O-],inactive
17,CN1CCc2c(sc(NC(=O)c3ccc4ccccc4c3)c2C(N)=O)C1,inactive
18,COc1cccc2[nH]c(C(=O)NC(C)c3ccccc3)cc12 (configuration not stated),inactive
